Measured values from paper PMC7862700, “An all-to-all approach to the identification of sequence-specific readers for epigenetic DNA modifications on cytosine”.

Columns and labels:
Test in all cases: DAPPL (digital affinity profiling via proximity ligation, sequencing); 10 mM Tris-HCl pH 7.5, 50 mM NaCl, 1 mM DTT, 4% glycerol, room temperature, 30 min; GST-TFs on glutathione beads, 16-mer random dsDNA library, 0.1% formaldehyde crosslink after washing; high values mean tight binding
FLI1 = target: T1, FLI1 (Homo sapiens, UniProt Q01543 1-452); details: protein: recombinant; tags: N-terminal GST; dsDNA, one strand shown
T1 sequence: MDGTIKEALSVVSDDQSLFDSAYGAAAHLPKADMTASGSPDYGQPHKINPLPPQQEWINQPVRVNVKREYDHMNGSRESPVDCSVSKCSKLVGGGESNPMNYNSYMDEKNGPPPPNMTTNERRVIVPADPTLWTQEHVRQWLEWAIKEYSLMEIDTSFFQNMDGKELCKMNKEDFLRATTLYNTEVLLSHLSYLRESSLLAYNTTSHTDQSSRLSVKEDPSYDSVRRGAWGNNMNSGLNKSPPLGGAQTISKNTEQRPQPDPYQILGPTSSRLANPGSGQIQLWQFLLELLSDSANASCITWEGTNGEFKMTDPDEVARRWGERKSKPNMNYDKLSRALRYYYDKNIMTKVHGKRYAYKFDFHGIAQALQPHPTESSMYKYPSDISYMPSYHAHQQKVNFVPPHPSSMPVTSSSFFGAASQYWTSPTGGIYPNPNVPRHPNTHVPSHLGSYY
How it was run: (§1)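 Human transcription factors carrying a GST fusion were produced in yeast, bound to glutathione beads, tagged with DNA barcodes and pooled together with a tag-only sample. Each pool was held with 200 nmole of a random double-stranded 16-mer DNA library in Tris/NaCl/DTT/glycerol buffer for 30 min at room temperature, then washed, crosslinked in 0.1% formaldehyde, proximity-ligated with BsaI/T4 ligase (1 h, 37 °C), PCR-amplified and sequenced on an Illumina NextSeq500. Binding signal is the read frequency of each hexamer for a given factor divided by its frequency in the tag-only sample.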

ELK1 = target: T2, ELK1 (Homo sapiens, UniProt P19419 1-428); details: protein: recombinant; tags: N-terminal GST; dsDNA, one strand shown
T2 sequence: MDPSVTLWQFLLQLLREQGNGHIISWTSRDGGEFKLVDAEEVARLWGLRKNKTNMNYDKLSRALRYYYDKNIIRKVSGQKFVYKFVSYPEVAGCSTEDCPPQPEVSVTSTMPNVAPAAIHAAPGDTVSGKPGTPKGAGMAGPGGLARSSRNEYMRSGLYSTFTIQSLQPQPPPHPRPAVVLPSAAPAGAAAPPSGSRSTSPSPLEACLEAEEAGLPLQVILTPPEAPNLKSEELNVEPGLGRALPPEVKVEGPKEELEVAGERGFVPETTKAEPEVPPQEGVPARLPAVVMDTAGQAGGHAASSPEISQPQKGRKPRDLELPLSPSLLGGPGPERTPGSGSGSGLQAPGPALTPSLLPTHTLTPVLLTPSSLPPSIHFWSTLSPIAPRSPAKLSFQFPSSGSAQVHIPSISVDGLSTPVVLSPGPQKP
How it was run: as §1

GABPA = target: T3, GABPA (Homo sapiens, UniProt Q06546 1-454); details: protein: recombinant; tags: N-terminal GST; dsDNA, one strand shown
T3 sequence: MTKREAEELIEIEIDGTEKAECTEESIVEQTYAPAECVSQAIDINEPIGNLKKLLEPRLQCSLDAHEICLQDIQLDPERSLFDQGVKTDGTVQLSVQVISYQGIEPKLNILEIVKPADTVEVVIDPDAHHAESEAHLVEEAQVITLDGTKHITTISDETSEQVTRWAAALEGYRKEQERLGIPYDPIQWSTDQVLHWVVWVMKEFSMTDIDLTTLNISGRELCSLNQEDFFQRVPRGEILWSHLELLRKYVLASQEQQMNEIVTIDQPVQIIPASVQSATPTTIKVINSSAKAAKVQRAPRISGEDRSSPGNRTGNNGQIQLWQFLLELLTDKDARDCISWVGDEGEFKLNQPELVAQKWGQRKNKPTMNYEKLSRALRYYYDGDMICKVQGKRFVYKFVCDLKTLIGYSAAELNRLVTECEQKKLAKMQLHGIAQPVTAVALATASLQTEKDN
How it was run: as §1

ERG = target: T4, ERG (Homo sapiens, UniProt P11308 1-479); details: protein: recombinant; tags: N-terminal GST; dsDNA, one strand shown
T4 sequence: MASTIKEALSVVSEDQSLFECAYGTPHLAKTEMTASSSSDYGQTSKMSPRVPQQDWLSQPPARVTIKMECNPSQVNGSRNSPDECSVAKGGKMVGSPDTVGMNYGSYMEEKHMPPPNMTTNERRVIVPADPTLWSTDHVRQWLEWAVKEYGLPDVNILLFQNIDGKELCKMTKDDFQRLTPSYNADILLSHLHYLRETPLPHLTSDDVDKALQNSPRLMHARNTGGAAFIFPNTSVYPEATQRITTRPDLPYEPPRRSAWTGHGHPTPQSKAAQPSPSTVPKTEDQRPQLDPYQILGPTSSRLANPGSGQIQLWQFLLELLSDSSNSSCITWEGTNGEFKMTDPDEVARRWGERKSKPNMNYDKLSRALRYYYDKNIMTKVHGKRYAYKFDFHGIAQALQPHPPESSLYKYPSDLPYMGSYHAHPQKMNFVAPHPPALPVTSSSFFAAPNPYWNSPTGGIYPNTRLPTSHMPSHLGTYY
How it was run: as §1

ELF1 = ELF1 (Homo sapiens, UniProt P32519 1-619); details: protein: recombinant; tags: N-terminal GST; dsDNA, one strand shown
How it was run: as §1

EHF = target: T5, EHF (Homo sapiens, UniProt Q9NZC4 1-300); details: protein: recombinant; tags: N-terminal GST; dsDNA, one strand shown
T5 sequence: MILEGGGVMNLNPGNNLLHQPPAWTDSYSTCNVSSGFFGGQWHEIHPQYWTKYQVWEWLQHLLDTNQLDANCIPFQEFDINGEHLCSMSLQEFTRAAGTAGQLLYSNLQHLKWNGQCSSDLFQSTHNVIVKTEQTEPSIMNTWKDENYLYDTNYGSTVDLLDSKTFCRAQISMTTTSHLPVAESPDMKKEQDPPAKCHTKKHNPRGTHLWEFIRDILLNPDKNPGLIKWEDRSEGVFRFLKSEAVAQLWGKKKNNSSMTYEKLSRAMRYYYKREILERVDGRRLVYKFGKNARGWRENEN
How it was run: as §1

SPI1 = SPI1 (Homo sapiens, UniProt P17947 1-270); details: protein: recombinant; tags: N-terminal GST; dsDNA, one strand shown
How it was run: as §1

SPIB = SPIB (Homo sapiens, UniProt Q01892 1-262); details: protein: recombinant; tags: N-terminal GST; dsDNA, one strand shown
How it was run: as §1

ELK3 = target: T6, ELK3 (Homo sapiens, UniProt P41970 1-407); details: protein: recombinant; tags: N-terminal GST; dsDNA, one strand shown
T6 sequence: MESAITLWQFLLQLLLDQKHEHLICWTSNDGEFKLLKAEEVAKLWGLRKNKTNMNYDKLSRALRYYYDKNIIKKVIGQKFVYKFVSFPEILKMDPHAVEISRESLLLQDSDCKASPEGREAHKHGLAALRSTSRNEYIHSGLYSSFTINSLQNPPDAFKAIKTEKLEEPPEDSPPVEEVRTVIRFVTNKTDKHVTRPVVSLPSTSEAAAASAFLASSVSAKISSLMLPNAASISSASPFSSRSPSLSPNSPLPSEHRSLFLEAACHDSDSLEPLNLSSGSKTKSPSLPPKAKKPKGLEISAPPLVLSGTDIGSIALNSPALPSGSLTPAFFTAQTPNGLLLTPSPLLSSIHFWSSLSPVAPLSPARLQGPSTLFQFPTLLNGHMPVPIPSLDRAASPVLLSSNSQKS
How it was run: as §1

FEV = target: T7, FEV (Homo sapiens, UniProt Q99581 1-238); details: protein: recombinant; tags: N-terminal GST; dsDNA, one strand shown
T7 sequence: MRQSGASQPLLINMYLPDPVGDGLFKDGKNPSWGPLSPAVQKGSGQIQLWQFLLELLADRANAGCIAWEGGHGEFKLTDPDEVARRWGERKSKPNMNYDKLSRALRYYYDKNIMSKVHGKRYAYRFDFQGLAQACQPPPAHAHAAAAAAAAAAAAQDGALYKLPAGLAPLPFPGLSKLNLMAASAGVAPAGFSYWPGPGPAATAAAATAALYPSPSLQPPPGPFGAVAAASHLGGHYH
How it was run: as §1

ETV5 = ETV5 (Homo sapiens, UniProt P41161 1-510); details: protein: recombinant; tags: N-terminal GST; dsDNA, one strand shown
How it was run: as §1

HSF1 = HSF1 (Homo sapiens, UniProt Q00613 1-529); details: protein: recombinant; tags: N-terminal GST; chain copies: 3; dsDNA, one strand shown
How it was run: as §1

SPIC = target: T8, SPIC (Homo sapiens, UniProt Q8N5J4 1-248); details: protein: recombinant; tags: N-terminal GST; dsDNA, one strand shown
T8 sequence: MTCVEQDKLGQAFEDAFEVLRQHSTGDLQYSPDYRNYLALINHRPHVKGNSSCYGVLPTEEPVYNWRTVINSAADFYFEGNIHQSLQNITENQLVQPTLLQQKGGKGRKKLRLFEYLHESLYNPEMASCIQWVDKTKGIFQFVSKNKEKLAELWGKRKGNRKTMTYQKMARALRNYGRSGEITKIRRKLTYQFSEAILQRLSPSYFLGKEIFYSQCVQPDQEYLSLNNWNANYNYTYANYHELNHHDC
How it was run: as §1

ELF4 = ELF4 (Homo sapiens, UniProt Q99607 1-663); details: protein: recombinant; tags: N-terminal GST; dsDNA, one strand shown
How it was run: as §1

ELK4 = target: T9, ELK4 (Homo sapiens, UniProt P28324-2 1-405); details: protein: recombinant; tags: N-terminal GST; dsDNA, one strand shown
T9 sequence: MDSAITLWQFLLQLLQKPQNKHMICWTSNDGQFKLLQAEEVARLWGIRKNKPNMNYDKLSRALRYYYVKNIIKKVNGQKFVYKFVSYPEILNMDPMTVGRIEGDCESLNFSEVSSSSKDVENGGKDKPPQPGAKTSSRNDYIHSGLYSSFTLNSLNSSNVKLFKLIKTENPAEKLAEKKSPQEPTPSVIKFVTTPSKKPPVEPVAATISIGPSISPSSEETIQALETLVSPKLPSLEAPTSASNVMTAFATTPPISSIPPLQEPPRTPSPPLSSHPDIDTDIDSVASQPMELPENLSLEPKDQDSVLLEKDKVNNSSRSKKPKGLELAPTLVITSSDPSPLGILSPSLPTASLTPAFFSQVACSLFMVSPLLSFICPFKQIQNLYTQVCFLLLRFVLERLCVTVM
How it was run: as §1

ETV2 = target: T10, ETV2 (Homo sapiens, UniProt O00321 1-342); details: protein: recombinant; tags: N-terminal GST; dsDNA, one strand shown
T10 sequence: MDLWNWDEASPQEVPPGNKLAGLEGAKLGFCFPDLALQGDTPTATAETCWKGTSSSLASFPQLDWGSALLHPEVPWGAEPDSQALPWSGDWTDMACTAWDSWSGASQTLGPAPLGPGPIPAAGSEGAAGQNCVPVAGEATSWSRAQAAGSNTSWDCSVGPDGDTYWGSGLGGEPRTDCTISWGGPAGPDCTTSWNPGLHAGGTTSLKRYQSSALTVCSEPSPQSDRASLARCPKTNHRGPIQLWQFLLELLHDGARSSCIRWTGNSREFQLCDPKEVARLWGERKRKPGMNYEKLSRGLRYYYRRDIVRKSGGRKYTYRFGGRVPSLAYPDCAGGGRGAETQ
How it was run: as §1

ELF3 = target: T11, ELF3 (Homo sapiens, UniProt P78545 1-371); details: protein: recombinant; tags: N-terminal GST; dsDNA, one strand shown
T11 sequence: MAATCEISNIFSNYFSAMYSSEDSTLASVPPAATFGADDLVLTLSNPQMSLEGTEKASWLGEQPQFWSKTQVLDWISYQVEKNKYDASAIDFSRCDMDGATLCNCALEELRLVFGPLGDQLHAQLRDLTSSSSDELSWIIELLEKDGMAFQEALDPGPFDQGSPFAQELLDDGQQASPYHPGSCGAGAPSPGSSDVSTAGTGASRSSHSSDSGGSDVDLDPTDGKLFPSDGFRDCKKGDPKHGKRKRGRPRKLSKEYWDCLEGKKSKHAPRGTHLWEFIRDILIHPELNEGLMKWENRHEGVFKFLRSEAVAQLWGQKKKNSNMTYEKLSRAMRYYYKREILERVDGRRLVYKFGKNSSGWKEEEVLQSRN
How it was run: as §1

CRX = CRX (Homo sapiens, UniProt O43186 1-299); details: protein: recombinant; tags: N-terminal GST; dsDNA, one strand shown
How it was run: as §1

ETV1 = ETV1 (Homo sapiens, UniProt P50549 1-477); details: protein: recombinant; tags: N-terminal GST; dsDNA, one strand shown
How it was run: as §1

Chain of ELF1 (P32519 whole entry): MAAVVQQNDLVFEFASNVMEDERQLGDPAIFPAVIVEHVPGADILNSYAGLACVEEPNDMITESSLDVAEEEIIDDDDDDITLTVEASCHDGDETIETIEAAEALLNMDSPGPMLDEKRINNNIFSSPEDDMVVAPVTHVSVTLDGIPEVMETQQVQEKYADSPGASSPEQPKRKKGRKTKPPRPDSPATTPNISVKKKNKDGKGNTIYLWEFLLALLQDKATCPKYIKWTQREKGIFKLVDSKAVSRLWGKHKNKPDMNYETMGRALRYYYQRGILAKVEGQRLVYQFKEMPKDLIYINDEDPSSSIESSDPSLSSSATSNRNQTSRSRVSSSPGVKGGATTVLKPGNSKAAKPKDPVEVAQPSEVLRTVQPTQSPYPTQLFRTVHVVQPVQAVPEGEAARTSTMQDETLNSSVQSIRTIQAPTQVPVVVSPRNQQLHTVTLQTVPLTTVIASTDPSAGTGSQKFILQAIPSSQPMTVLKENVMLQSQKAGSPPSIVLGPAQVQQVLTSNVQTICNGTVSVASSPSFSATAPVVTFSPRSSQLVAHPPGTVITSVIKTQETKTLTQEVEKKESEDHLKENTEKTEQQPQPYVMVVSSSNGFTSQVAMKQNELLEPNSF
Chain of ETV1 (P50549 whole entry): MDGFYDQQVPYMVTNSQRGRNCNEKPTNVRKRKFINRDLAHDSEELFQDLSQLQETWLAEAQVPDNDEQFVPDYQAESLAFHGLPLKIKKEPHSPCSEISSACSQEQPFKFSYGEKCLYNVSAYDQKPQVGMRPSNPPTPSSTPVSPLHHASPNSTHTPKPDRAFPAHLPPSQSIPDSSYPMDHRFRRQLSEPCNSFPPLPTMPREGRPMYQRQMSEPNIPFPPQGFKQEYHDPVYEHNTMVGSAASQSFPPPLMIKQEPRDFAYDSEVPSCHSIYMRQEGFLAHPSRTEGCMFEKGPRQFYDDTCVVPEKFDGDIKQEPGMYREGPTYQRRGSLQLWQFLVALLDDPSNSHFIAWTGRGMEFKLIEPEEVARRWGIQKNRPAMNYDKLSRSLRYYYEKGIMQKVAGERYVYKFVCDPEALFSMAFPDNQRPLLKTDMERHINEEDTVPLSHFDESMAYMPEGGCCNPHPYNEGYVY
Chain of ETV5 (P41161 whole entry): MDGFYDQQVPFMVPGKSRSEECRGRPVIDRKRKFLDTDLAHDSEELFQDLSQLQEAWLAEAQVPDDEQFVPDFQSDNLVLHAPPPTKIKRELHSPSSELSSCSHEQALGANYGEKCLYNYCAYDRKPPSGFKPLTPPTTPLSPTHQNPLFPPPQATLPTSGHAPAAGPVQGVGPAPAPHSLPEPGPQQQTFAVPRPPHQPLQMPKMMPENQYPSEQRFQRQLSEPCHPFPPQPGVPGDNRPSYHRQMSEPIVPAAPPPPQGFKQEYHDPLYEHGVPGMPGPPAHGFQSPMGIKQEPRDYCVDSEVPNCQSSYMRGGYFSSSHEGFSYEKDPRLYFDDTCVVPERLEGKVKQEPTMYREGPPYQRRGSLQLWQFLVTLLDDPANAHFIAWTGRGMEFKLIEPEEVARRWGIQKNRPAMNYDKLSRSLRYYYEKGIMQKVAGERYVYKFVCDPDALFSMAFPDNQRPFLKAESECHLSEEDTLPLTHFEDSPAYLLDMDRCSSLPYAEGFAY
Chain of HSF1 (Q00613 whole entry): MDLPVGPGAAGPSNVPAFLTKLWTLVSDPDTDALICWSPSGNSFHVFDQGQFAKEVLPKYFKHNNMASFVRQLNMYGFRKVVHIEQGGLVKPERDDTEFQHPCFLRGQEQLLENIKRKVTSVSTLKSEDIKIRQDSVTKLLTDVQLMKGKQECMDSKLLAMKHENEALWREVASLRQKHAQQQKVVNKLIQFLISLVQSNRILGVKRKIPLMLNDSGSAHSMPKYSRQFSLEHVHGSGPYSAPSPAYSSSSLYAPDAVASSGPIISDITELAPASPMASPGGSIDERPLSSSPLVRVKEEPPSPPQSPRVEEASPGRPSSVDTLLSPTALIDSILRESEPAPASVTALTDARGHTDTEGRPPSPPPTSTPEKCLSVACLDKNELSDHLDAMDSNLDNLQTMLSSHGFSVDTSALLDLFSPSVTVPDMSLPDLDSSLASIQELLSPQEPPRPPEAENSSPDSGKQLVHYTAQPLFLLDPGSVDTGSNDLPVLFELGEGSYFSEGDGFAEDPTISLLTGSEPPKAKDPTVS
Chain of SPIB (Q01892 whole entry): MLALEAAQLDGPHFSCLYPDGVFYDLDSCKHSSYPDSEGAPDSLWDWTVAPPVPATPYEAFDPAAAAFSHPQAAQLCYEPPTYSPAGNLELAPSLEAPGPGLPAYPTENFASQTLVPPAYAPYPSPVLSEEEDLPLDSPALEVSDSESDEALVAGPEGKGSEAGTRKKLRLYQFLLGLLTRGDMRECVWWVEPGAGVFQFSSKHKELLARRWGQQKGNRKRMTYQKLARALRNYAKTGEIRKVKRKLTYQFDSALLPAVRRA
Chain of ELF4 (Q99607 whole entry): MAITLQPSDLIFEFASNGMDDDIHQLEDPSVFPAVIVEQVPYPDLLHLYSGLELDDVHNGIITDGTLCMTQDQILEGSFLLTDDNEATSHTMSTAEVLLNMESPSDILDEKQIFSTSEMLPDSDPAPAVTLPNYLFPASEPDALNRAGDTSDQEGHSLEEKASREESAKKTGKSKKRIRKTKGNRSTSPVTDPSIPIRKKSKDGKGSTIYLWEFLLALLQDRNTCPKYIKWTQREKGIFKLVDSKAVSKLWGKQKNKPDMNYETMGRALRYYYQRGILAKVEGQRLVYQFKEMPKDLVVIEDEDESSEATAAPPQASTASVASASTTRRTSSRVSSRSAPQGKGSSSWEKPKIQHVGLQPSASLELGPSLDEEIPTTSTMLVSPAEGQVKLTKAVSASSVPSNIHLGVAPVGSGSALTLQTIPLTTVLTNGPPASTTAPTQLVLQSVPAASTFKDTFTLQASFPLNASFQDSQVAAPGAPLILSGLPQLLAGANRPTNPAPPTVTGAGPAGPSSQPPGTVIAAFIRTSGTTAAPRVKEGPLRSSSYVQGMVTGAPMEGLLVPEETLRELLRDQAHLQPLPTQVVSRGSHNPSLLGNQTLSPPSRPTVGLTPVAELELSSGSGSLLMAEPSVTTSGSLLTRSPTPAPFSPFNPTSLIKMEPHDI
Chain of CRX (O43186 whole entry): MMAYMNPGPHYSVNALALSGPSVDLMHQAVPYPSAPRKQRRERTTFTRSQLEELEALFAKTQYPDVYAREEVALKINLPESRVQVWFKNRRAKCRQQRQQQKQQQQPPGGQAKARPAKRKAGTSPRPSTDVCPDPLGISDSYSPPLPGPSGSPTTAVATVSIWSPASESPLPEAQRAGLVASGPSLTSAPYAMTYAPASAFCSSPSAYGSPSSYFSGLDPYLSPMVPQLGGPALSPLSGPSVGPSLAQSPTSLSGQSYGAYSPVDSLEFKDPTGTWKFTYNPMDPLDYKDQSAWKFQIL

Sequence: CCCCAT
- binding signal (FLI1): 1.37 fold enrichment (6-mer frequency, TF over GST control)
- binding signal (ELK1): 1.24 fold enrichment (6-mer frequency, TF over GST control)
- binding signal (GABPA): 1.26 fold enrichment (6-mer frequency, TF over GST control)
- binding signal (ERG): 1.34 fold enrichment (6-mer frequency, TF over GST control)
- binding signal (ELF1): 1.31 fold enrichment (6-mer frequency, TF over GST control)
- binding signal (EHF): 1.27 fold enrichment (6-mer frequency, TF over GST control)
- binding signal (SPI1): 1.46 fold enrichment (6-mer frequency, TF over GST control)
- binding signal (SPIB): 1.18 fold enrichment (6-mer frequency, TF over GST control)
- binding signal (ELK3): 1.2 fold enrichment (6-mer frequency, TF over GST control)
- binding signal (FEV): 1.2 fold enrichment (6-mer frequency, TF over GST control)
- binding signal (ETV5): 1.34 fold enrichment (6-mer frequency, TF over GST control)
- binding signal (HSF1): 1.1 fold enrichment (6-mer frequency, TF over GST control)
- binding signal (SPIC): 1.41 fold enrichment (6-mer frequency, TF over GST control)
- binding signal (ELF4): 1.34 fold enrichment (6-mer frequency, TF over GST control)
- binding signal (ELK4): 1.22 fold enrichment (6-mer frequency, TF over GST control)
- binding signal (ETV2): 1.52 fold enrichment (6-mer frequency, TF over GST control)
- binding signal (ELF3): 1.16 fold enrichment (6-mer frequency, TF over GST control)
- binding signal (CRX): 1.15 fold enrichment (6-mer frequency, TF over GST control)
- binding signal (ETV1): 1.37 fold enrichment (6-mer frequency, TF over GST control)
